A selection: hits, their analogues and other compounds. The true share with any hit is near 2.7%.
GLP1R ag: activates the human GLP-1 receptor | HEK293 GLP-1R CRE-luciferase, luminescence, 4-6 h; cells express a hypersensitive GLP-1R form | Potency, µM (top dose mostly 45.6 µM), without a hit: top-dose activation, hits mostly activators | AID 624172 | 380,000 tested, 0.007% active; also: % of control where 0% means no effect
Target sequence (P43220 whole entry, looked up): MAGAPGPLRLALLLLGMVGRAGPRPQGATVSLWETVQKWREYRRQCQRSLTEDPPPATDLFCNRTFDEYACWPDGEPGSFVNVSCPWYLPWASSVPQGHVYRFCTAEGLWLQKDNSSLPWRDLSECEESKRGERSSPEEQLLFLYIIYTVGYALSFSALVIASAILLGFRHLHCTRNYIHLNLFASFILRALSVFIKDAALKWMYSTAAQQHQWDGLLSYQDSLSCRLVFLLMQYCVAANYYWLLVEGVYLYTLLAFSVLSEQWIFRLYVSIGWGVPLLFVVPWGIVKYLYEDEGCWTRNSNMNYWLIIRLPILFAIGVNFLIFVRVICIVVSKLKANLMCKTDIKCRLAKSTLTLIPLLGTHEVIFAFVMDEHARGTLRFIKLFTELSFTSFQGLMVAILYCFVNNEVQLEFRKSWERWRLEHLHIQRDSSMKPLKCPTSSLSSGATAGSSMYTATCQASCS
GLP1R inv ag: acts as inverse agonist at human GLP-1 receptor; P43220; HEK293 GLP-1R CRE-luciferase, luminescence, 24 h; GLP-1R form is constitutively active; Potency, µM (top dose mostly 38.3 µM), inactives show top-dose activity change, negative = inhibition, usual class: inhibitors; 410,000 tested, 1.6% active; AID 624417; also: % is scaled to controls: 0 for no effect and ±100 for the full control effect; nearly all actives have a fitted effect of over 55% in size
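Readout was luciferase luminescence, measured 12 min after detection reagent at room temperature. Beforehand, GLP-1R reporter HEK293 cells had sat 12 h, then received compounds for 24 hr at 37 deg C.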
TrxR1 substrate: substrates of rat thioredoxin reductase 1; O89049; purified TrxR1 substrate turnover, NADPH consumption readout; Potency, µM (doses to about 114 µM), for the others: at the highest dose activity change, negative = substrate turnover; 390,000 tested, 0.01% active; also: % is scaled to controls: 0 for no effect and ±100 for the full control effect; nearly all actives have a fitted effect of over 50% in size
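Rat TrxR1, dispensed at 90 nM, was prereduced with 400 uM NADPH (final) for 5 min at ~22 deg C, then incubated with compound 15 min before 400 uM selenite. A first-read NADPH fluorescence drop versus no-compound background flagged substrates.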
TrxR1 inh: rat TrxR1 inhibition; recombinant rTrxR1, NADPH fluorescence consumption, selenite substrate; Potency, µM (highest dose often 114 µM), for the others: top-dose activity change, negative = inhibition, most hits filed as inhibitors; 390,000 tested, 1% active; also: % is scaled to controls: 0 for no effect and ±100 for the full control effect; nearly all actives have a fitted effect of over 65% in size
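Rat TrxR1 (90 nM in the dispensed reagent) was pre-reduced with 400 uM NADPH for 5 min at room temperature, then incubated with compound for 15 min. After 400 uM selenite was added, NADPH fluorescence (Ex 340/Em 450 nm) was followed for 8 min.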
IDH1 R132H inh: inhibitors of human mutant IDH1 R132H; O75874; IDH1-R132H enzyme, NADPH consumption, diaphorase/resazurin fluorescence; Potency, µM (highest dose often 76.6 µM), without a hit: at the highest dose activity change, negative = inhibition, most hits filed as inhibitors; 390,000 tested, 0.093% active; AID 602179; also: % is scaled to controls: 0 for no effect and ±100 for the full control effect; nearly all actives have a fitted effect of over 65% in size
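IDH1-R132H (0.5 ug/mL) preincubated 30 min with compound, then NADPH (0.016 mM) and alpha-KG (2 mM) added; 80 min at RT, pH 7.5. Remaining NADPH coupled via diaphorase/resazurin to fluorescence (540/590 nm); concentration-response curves normalized to no-enzyme control.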
GLP1R cytotox: cytotoxicity counter-screen for GLP-1 receptor inverse agonists; HEK293 cAMP-luciferase reporter cells, luminescence, 24 h; Potency, µM (top dose mostly 38.3 µM), without a hit: top-dose activity change, negative = inhibition, hits mostly inhibitors; 410,000 tested, 0.13% active; AID 624418;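 also: loss of luciferase light is scored as toxicity; % is scaled to controls: 0 for no effect and ±100 for the full control effect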
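Step one: seed cells (200 cells/uL, DMEM with 10% Nu serum, 1% pen-strep). Step two: 12-hour incubation at 37 deg C. Step three: pin 23 nL compound, incubate 24 hr. Step four: add luciferase reagent, read luminescence 12 min later.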
An asterisk follows results filed as active; [ ] = dose if it differs, or a comment. Calls follow the shape of the dose curve; as a rule, active = well fitted curve in the direction sought with a large enough effect; inconclusive = small, poorly fitted or top-dose-only effect, or another doubt; inactive = no such curve, though single readings can be large; an effect the other way counts as inactive or inconclusive. Potency is read from the fitted curve at half-maximal effect.

Results for CS(=O)(=O)c1ccc(Sc2nc3ccccc3s2)c([N+](=O)[O-])c1 ?
GLP1R ag: -26.3%; GLP1R inv ag: inconclusive; TrxR1 substrate: -4.5%; TrxR1 inh: 39.8µM*; IDH1 R132H inh: 3.1%; GLP1R cytotox: inconclusive

How did COC(=O)C1=C(C)N(Cc2ccc(OC)cc2)C(=O)/C1=C\c1ccco1 do in these assays?
GLP1R ag: 19.9%; GLP1R inv ag: inconclusive; TrxR1 substrate: -7.6%; TrxR1 inh: 35.5µM*; IDH1 R132H inh: 8.1%; GLP1R cytotox: -9.8%

Results for O=C(O)/C=C/C(=O)c1ccc2c(c1)NC(=O)CO2 ?
GLP1R ag: 6.4%; GLP1R inv ag: 10.3%; TrxR1 substrate: -2.8%[57.1 µM]; TrxR1 inh: 2.82µM*; IDH1 R132H inh: 1.8%; GLP1R cytotox: 5.8%

What do the screens show for `CCN(CC)c1nn2c(=O)c(C(=O)NCCc3ccc(C)cc3)cnc2s1`?
GLP1R inv ag: 5.3%; TrxR1 substrate: 24.1%[57.1 µM]; TrxR1 inh: 9.8%[57.1 µM]; IDH1 R132H inh: 7.6%; GLP1R cytotox: 2.1%

Results for Cc1oc(-c2cccs2)nc1CS(=O)CC(=O)NC1CCCCCC1 (configuration not stated) ?
GLP1R ag: -0.8%; GLP1R inv ag: -13.9%; TrxR1 substrate: 4.6%[57.1 µM]; TrxR1 inh: 5.01µM*; IDH1 R132H inh: 12.7%; GLP1R cytotox: 0.1%

Results for COc1ccc(S(=O)(=O)N2CCCCCC2)cc1C(=O)NCc1ccc(C)cc1 ?
GLP1R ag: -4.1%; GLP1R inv ag: 10µM*; TrxR1 substrate: -4.0%; TrxR1 inh: 12.4%; IDH1 R132H inh: 3.8%; GLP1R cytotox: -5.8%

What do the screens show for `COC(=O)c1ccc(NC(=O)C(=O)NCCc2csc(-c3ccc(F)cc3)n2)cc1`?
GLP1R inv ag: 6.6%; TrxR1 substrate: 0.6%[57.1 µM]; TrxR1 inh: 20.0%[57.1 µM]; IDH1 R132H inh: 5.8%; GLP1R cytotox: 21.2%

What do the screens show for `Cc1cc(Cl)ccc1NC(=O)CCC(=O)N/N=C/c1cc([N+](=O)[O-])ccc1O`?
GLP1R ag: -0.5%; GLP1R inv ag: -10.8%; TrxR1 substrate: 1.8%[57.1 µM]; TrxR1 inh: 2.0%[57.1 µM]; IDH1 R132H inh: 2.3%; GLP1R cytotox: -17.1%

How did O=C1NC2c3c(Cl)sc(Cl)c3C(=O)C2O1 (configuration not stated) do in these assays?
GLP1R ag: -0.9%; GLP1R inv ag: inconclusive; TrxR1 substrate: -4.6%; TrxR1 inh: 6.31µM*; IDH1 R132H inh: 5.7%; GLP1R cytotox: -8.1%

How did O=C(OC1C[C@@H]2CC3C[C@H](C1)N2CC3=O)c1c[nH]c2ccccc12 (some centres not stated) do in these assays?
GLP1R ag: -2.5%

How did CN(C)c1ccc(C=c2c3ccccc3n3c2c2ccccc2[n+]3C)cc1 do in these assays?
GLP1R ag: -3.7%; GLP1R inv ag: inconclusive; TrxR1 substrate: -19.3%; TrxR1 inh: 31.6µM*; IDH1 R132H inh: 46.5µM*; GLP1R cytotox: inconclusive

How did C/C=C\C=C/C(=O)Nc1cccc(C2=NOC3(C2)C[C@@H](C(N)=O)N(C(=O)/C=C/CC)C3)c1 (some centres not stated) do in these assays?
GLP1R ag: -4.2%; GLP1R inv ag: 9.3%; TrxR1 substrate: -0.2%; TrxR1 inh: 15.8µM*; IDH1 R132H inh: 3.7%; GLP1R cytotox: 1.8%

How did O=S(=O)(Nc1cc(Sc2ncn[nH]2)c(O)c2ccccc12)c1ccccc1 do in these assays?
GLP1R ag: -10.4%; GLP1R inv ag: inconclusive; TrxR1 substrate: 25.1µM*; TrxR1 inh: 11.2µM*; IDH1 R132H inh: 23.6%; GLP1R cytotox: inconclusive

What do the screens show for `COc1ccc(C2C(C#N)=C(N)Oc3cc(C)n(Cc4ccco4)c(=O)c32)cc1` (configuration not stated)?
GLP1R ag: -8.1%; GLP1R inv ag: 17.1%; TrxR1 substrate: 1.1%; TrxR1 inh: 3.16µM*; IDH1 R132H inh: 6.7%; GLP1R cytotox: -2.2%

How did COc1cccc(OC)c1C(=O)NCC12CC3CC(C1)CC(CNC(=O)c1c(OC)cccc1OC)(C3)C2 do in these assays?
GLP1R ag: -5.3%; GLP1R inv ag: -22.9%; TrxR1 substrate: -3.0%; TrxR1 inh: 20.4%; IDH1 R132H inh: 1.3%; GLP1R cytotox: 0.2%

Source: PubChem
